D1 PAM: potentiators of human D1 dopamine receptor; HEK293 TREx D1 cells, calcium flux, dopamine EC20 potentiation; potentiation, % at 10 µM; AID 504651; P21728; 360,000 tested, 0.036% active; in the data active = potentiation above about 30%; note: 0% is about no effect
Target sequence (P21728 whole entry, looked up): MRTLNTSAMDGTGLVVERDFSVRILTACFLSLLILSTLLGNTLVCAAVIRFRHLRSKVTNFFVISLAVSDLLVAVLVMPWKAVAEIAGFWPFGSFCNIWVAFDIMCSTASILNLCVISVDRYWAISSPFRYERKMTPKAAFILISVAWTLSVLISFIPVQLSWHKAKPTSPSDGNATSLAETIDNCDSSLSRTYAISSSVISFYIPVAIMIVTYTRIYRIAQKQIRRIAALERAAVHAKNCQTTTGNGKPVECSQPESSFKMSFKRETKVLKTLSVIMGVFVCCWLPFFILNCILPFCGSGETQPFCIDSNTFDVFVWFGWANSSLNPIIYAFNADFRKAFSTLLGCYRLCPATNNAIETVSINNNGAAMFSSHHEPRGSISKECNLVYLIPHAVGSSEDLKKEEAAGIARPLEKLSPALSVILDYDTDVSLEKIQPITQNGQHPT
D1 ag: activates the human D1 dopamine receptor; HEK293 T-REx D1 cells, calcium flux, agonist mode; activation, % at 2 µM; 360,000 tested, 1% active; AID 504660; in the data active = activation above about 30%; note: 0% is about no effect
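Tetracycline-induced HEK293 TREx D1 cells, force-coupled to calcium signalling, were dye-loaded with a no-wash calcium kit. Compound was pin-added after a 10 s baseline. Fluorescence was read kinetically at 1 cycle/s for 180 s, with calcium rises flagged as agonism.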
D3 antag: D3 dopamine receptor (human) antagonism; P35462; D3R cells, DiscoveRx beta-arrestin luminescence, antagonist mode; stronger effect = lower value; max response, negative = inhibition, %; 360,000 tested, 2.5% active; in the data active = max response below about -50%; inconclusive = no clear call, values can overlap the other calls; note: % is set by controls: 0 for no effect and ±100 for the full control effect
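Cells expressing the human receptor were seeded at 1500 cells/well, incubated overnight at 37 degrees C in 5% CO2, then exposed to library compounds with dopamine controls for 90 minutes at 37 degrees C before luminescent detection.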
DRD3 agonist: D3 dopamine receptor (human) agonism; P35462; D3R DiscoveRx beta-arrestin cells, luminescence, 90 min; max activation, %; 410,000 tested, 0.58% active; AID 652048; in the data active = max activation above about 30%; note: 0% is about no effect
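Cells at 1500/well, incubated overnight, then treated with pinned compounds (dopamine as control) for 90 min at 37 degrees C. DiscoveRx reagent added for 30 - 60 minutes at room temperature; luminescence read.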
D1 antag: antagonists of human D1 dopamine receptor. P21728. HEK293 TREx D1 cells, calcium flux, dopamine EC80; stronger effect = lower value. activity change, negative = inhibition, % at 10 µM. 360,000 tested, 3.2% active; in the data active = activity change below about -30%; note: % is set by controls: 0 for no effect and ±100 for the full control effect
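Tetracycline-induced HEK293 Trex D1 cells, force-coupled to calcium, dye-loaded; compounds added and read 180 s, then EC80 dopamine added and calcium flux tracked kinetically another 180 s.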
Active calls of the source: *; ? = inconclusive; · = no result shown. Sampled rows, rich in hits. Any-hit rate of the full collection: about 6%.

SMILES | D1 PAM | D1 ag | D3 antag | DRD3 agonist | D1 antag
C#Cc1ccc(CN2CCC(Oc3cc(C(=O)NC4CC4)ccc3OC)CC2)cc1 | -11 | 4 | -20 | -5 | -45*
CC(=O)NS(=O)(=O)c1cccnc1Nc1ccc(Cl)cc1 | -5 | 3 | 8 | 4 | -2
O=C(NCc1ccco1)C1CCCN(c2nnc(-n3cccc3)s2)C1 (centres undefined) | -1 | 2 | -9 | 3 | -39*
OC1(c2ccc3c(c2)OCO3)CCN(Cc2ccccn2)CC1 | -4 | 1 | ? | -37 | -40*
Cc1onc(-c2c(F)cccc2Cl)c1C(=O)c1ccccc1 | -2 | 1 | -4 | 3 | -2
Cc1ccc(-c2c3c(=O)n(C)c(=O)n(C)c3c3c(C(F)(F)F)nc4ccccc4n23)cc1 | -1 | 15 | · | 4 | 2
COc1ccc(CN2C3CCC2CC(NC(=O)c2cc(OC)c(OC)c(OC)c2)C3)cc1 (centres undefined) | -4 | 1 | -66* | -25 | 10
COc1ccc(C(C)NC(=S)NCc2ccc(F)cc2)cc1 (centres undefined) | 0 | 21 | -5 | 3 | -4
Cc1c(NC(=O)CSc2nnc(-c3cccc(Cl)c3)o2)c(=O)n(-c2ccccc2)n1C | -8 | 3 | -72* | -6 | 20
CCN(c1ccccc1)S(=O)(=O)c1ccc(C(=O)Nc2cccc(C)n2)cc1 | -8 | 5 | 7 | 0 | -35*
O=C1S/C(=C\c2ccc(N3CCOCC3)o2)C(=O)N1c1ccccc1 | 7 | 159* | -17 | -4 | 26
COc1cc(/C=N/NC(=O)c2nnn(-c3nonc3N)c2C(C)C)ccc1OCc1ccc(F)cc1 | 12 | 3 | 74 | 57* | -16
CCOc1ccc(OCC)c(NC(=O)CN2CCN(c3cccc(C)c3C)CC2)c1 | -8 | 0 | -19 | 7 | -16
Cc1ccc(-n2ncc(C(=O)Nc3ccc(Cl)cc3)c2C2CCNCC2)cc1C | 3 | 2 | -2 | 6 | -44*
CC(C)(C)OC(=O)N1CCC(c2c(C(=O)NCCN3CCC(Cc4ccccc4)CC3)cnn2-c2cccc(Cl)c2)CC1 | 4 | 21 | · | -31 | 4
Cc1ccc(CNC(=O)c2sc3nc4n(c(=O)c3c2C)CCCC4)cc1 | -4 | 28 | · | 4 | -26
CN1CCN(c2ccc(NC(=O)COc3ccc4ccccc4c3)cc2)CC1 | -3 | 16 | -5 | -12 | -39*
O=C(c1cc(F)ccc1F)C1CCCN(C(=O)CSc2ccccn2)C1 (centres undefined) | 3 | 0 | 15 | -3 | -40*
COCCCNC(=O)c1cc(=O)n(Cc2ccc(Cl)cc2)c2ccccc12 | 0 | 5 | 9 | -2 | -31*
CN1CCN(Cc2cc(Cl)c3cccnc3c2OC(=O)c2cccs2)CC1 | -8 | 3 | 7 | 5 | -14
COC(=O)c1cc(F)c(S(=O)(=O)N2CCN(S(=O)(=O)c3ccc4c(c3)OCCO4)CC2)cc1F | 2 | 0 | · | · | -16
O=C(COC(=O)CNC(=O)C1CCCCC1)Nc1ccccc1 | · | · | -8 | -4 | ·
COc1cccc(OCC(O)CN2CCC(C)CC2)c1 (centres undefined) | -2 | 2 | 11 | -31 | 0
CNC(=O)c1cnc2sc(N3CCCCCC3)nn2c1=O | 0 | 2 | · | 5 | -6
O=C1C(c2[nH]c3ccc(S(=O)(=O)O)cc3c2O)=Nc2ccc(S(=O)(=O)O)cc21 | · | · | · | 5 | ·
SMILES | D1 PAM | D1 ag | D3 antag | DRD3 agonist | D1 antag
CCOC(=O)C1CCCN(Cc2ccc(-c3ccccc3)cc2)C1 (centres undefined) | 5 | 4 | -27 | -15 | -17
Cc1cc(C(=O)NCC2CCCCC2)ccc1[N+](=O)[O-] | 1 | 3 | -13 | -9 | 0
COc1ccc(OC)c(-c2cc(C(=O)Nc3c(C)nn(Cc4ccc(Cl)cc4)c3C)no2)c1 | 4 | 4 | 16 | 41* | 7
COc1ccc(OC)c(NS(=O)(=O)c2ccc(Br)s2)c1 | -2 | 3 | · | -7 | 10
O=C1CSC2(C(=O)N(Cc3c(F)cccc3Cl)c3ccccc32)N1c1ccc(F)c(F)c1 (centres undefined) | -4 | 6 | · | 3 | 7
CC(=O)c1cc(-c2ccccc2)n(CC(=O)NCc2ccccc2C)c1C | -1 | 1 | · | -2 | 10
Cc1ccc(CNC(=O)C2CCN(S(=O)(=O)N3CCOCC3)CC2)cc1 | -8 | 2 | 7 | 40* | 10
Cc1ccccc1C(=O)Nc1ccc(-c2nc3ccc(C(=O)c4ccccc4)cc3[nH]2)cc1 | -5 | 4 | -29 | -10 | -42*
C[C@H](CO)N1C[C@H](C)[C@@H](CN(C)Cc2ccncc2)Oc2ncc(Br)cc2C1=O | · | · | -114* | -17 | ·
Cc1ccc(CS(=O)(=O)Cc2ccc(C(=O)NCc3cccnc3)o2)cc1 | -1 | 0 | -16 | -3 | -33*
Cc1cc(C)c(C(O)c2ncc(-c3cccc4ccccc34)[nH]2)c(C)c1 (centres undefined) | · | · | ? | -2 | ·
S=C(NCc1ccncc1)Nc1ccc(Br)cc1 | -3 | 12 | -18 | -10 | -17
Cc1csc(CN(C)C(=O)C2CCC(=O)N(CCCc3ccccc3)C2)n1 (centres undefined) | 0 | 6 | 10 | -2 | -43*
CCN(CC)C(=O)c1sc(NC(=O)c2c(OC)cccc2OC)c(C#N)c1C | -3 | 0 | 0 | -11 | -30*
CSc1ccc(CNC(=O)Cn2nc(N3CCN(c4ccccc4)CC3)ccc2=O)cc1 | 2 | 1 | · | 6 | -3
Cc1ccc(C(=O)N2CCN(CCNC(=O)C(=O)NCc3ccc(Cl)cc3)CC2)cc1 | -6 | 0 | -78* | -20 | 2
COc1cccc(C(=O)Nn2c(C)nnc2-n2nc(C)cc2C)c1 | -2 | -1 | 21 | 0 | 3
Cc1ccc(C2CC(=O)n3nc(-c4ccc(F)cc4)nc3S2)cc1 (centres undefined) | -2 | 1 | · | -9 | 0
Cc1ccc(CNS(=O)(=O)c2ccc(C(C)(C)C)cc2)n1C | -18 | 3 | 47 | 19 | -31*
CCCc1nn2c(=O)cc(COC(=O)c3cccc(NC(=O)COc4ccccc4C)c3)nc2s1 | 2 | 0 | · | 5 | 5
COc1cccc(CNC(=O)CCc2nnc3n(CC(C)C)c(=O)c4ccccc4n23)c1 | -3 | 0 | · | 7 | 18
CCOC(=O)c1cccc(NC(=O)CC2C(=O)N(c3ccc(Cl)cc3)C(=O)N2C2CCCC2)c1 (centres undefined) | -2 | 13 | · | 5 | -3
O=C(CSc1nccc(=O)[nH]1)NCc1ccc2c(c1)OCO2 | 2 | 2 | 3 | -6 | -35*
CCOc1ccc(-c2c(C)nn3c(C)c(C(=O)NCc4ccc(C)o4)cnc23)cc1OCC | -7 | 5 | · | 3 | -34*
CC1CCCCC1NC(=O)CCC(=O)N1CCOc2ccc(Cl)cc21 (centres undefined) | 2 | -1 | -53* | -20 | -3
COCCN1CCn2c(nc3cc(NC(=O)c4ccc(OC)cc4)ccc32)C1 | -1 | 0 | -14 | -6 | -52*

Bioassay records: PubChem BioAssay, National Center for Advancing Translational Sciences (NCATS)
